In PubChem BioAssay AID1845227 (National Center for Advancing Translational Sciences (NCATS), 2023):
Records with an inconclusive call do not appear. Unmarked numbers belong to inactive results. Activity calls are given as the source filed them. Calls follow the shape of the dose curve; as a rule, active = well fitted inhibition curve with a large enough effect; inconclusive = small, poorly fitted or top-dose-only effect; inactive = no such curve, though single readings can be large or run the other way.

What follows are compounds tested against Luciferin 4-monooxygenase (Photinus pyralis) (UniProt P08659) (assay: Confirmatory firefly luciferase (FLuc) qHTS assay for identification of artifact compounds). Settings: purified FLuc enzyme, luminescence, 5 min; series mostly up to 38.9 µM; activity change, negative = inhibition: at the top concentration.
Excerpt: PI: Alexander Tropsha Ph.D. UNC Eshelman School of Pharmacy University of North Carolina, Chapel Hill, North Carolina Hits from high-throughput screening (HTS) of chemical libraries are often false positives due to their interference with the assay detection technology. In response to this problem, we generated the largest publicly available library of chemical liabilities and developed a free webtool to predict HTS artifacts, both of which are described herein. More specifically, we generated, curated, and integrated HTS datasets for thiol reactivity, redox activity, and luciferase (firefly and nano) activity. Using these curated datasets, we developed and validated several Quantitative Structure-Interference Relationship (QSIR) models to predict nuisance behavior. […] These models were employed for virtual profiling of the National Center for Advancing Translational Science's (NCATS) in-house library, and 256 compounds for each assay were selected for the experimental validation of nuisance behavior. The BA for these external predictions ranged from 58 to 78% for compounds within the applicability domains of the models. […] The models developed in this study, along with aggregation models previously developed by our group (SCAM Detective) were implemented in "Liability Predictor," an online tool which may be used as part of chemical library design or for triaging HTS hits. Both the models and the curated datasets are publicly available at https://liability.mml.unc.edu/.
PROTOCOL TABLE SEQUENCE No. (e.g., 1, 2, 3, etc.); […] (e.g., Cells, Incubation, Reagent, etc.); VALUE; DESCRIPTION. 1; Reagent; 3 uL; Luciferase substrate mixture. 2; Compounds and control; 16 nL; Kalypsis pin tool (Wako USA) equipped with a 1536-well pin head. 3; Incubation; 15 min. 4; Reagent; 1 uL; Luciferase enzyme. 5; Incubation; 5 min. 6; Detection; Luminescence, ViewLux microplate reader. NOTES (numbers refer to Sequence numbers above) 1. 3 uL of luciferase substrate mixture containing D-luciferin and ATP (final concentrations of 10 uM and 10 uM, respectively) in assay buffer (10 mM Mg-acetate, 0.01% Tween-20, 0.05% bovine serum albumin, 50 mM Tris acetate, pH 7.6) was dispensed into all wells of a 1536-well assay plate (solid-bottom white plate; Greiner Bio One, Monroe, NC). 2. A Wako Pin-tool (Wako Automation, Richmond, VA) was used to transfer 16 nL of compounds (consisting of 7-plates in qHTS format, final concentration range 18.3 nM to 114 uM) or control PTC124 (final concentration range 1.22 nM to 40 uM). 3. 15 min. incubation at room temperature protected from light. 4. 1 uL of luciferase enzyme (final concentration 10 nM, Photinus pyralis luciferase) or buffer was dispensed for a final assay volume of 4 uL. 5. Plates were centrifuged (121xg, 15 seconds) and incubated for 5 minutes. 6. Samples were read for luminescence on a ViewLux CCD imager (PerkinElmer). Data were normalized to no-enzyme (0% activity) and no-inhibitor (DMSO; 100%) controls and the resulting percent inhibition data were fitted to a 4-parameter Hill equation using NCATS in-house software.
Potency is read from the fitted curve at half-maximal effect.

Compound	Potency	activity change, negative = inhibition
O=C(O)c1cc[c]([Hg][S]c2ncnc3nc[nH]c23)cc1	12.2 µM (active)	–
C[C@@]12CCC(OS(=O)(=O)O)C[C@@H]1CCC1C2CC[C@]2(C)C(=O)CCC12 (stereo not given in full)	–	11.6%
COC(=O)[C@]1(C)CC[C@@]2(C)CC[C@@]3(C)C4=CC=C5C(=CC(=O)C(O)=C5C)[C@@]4(C)CC[C@@]3(C)C2C1 (stereo not given in full)	–	-15.8%
CC(=O)OCC(=O)[C@H]1CC[C@H]2[C@@H]3CC[C@H]4C[C@H](O)CC[C@]4(C)[C@H]3C(=O)C[C@]12C	–	4.2% [at 13.1 µM]
CN(C)[C@@H]1C(=O)C(C(N)=O)=C(O)[C@@]2(O)C(=O)C3=C(O)c4c(O)ccc(Cl)c4[C@@](C)(O)[C@H]3C[C@@H]12	–	-8.7% [at 13.1 µM]
